# Assay results published in PubChem BioAssay (NCATS).
# Inconclusive results are not listed. A number with no mark means an inactive call. Calls of active or inactive are those of the source. The call rests on the fitted dose curve; in most records, active means well fitted inhibition curve with a large enough effect; inconclusive means small, poorly fitted or top-dose-only effect; inactive means flat fitted curve, though single readings scatter.
# Test system: CP297
# Test: qHTS profiling for inhibitors of Plasmodium falciparum proliferation (AID 504749); further: nearly all actives have a fitted effect of over 60% in size;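 on activity, negative = inhibition: 0% = DMSO vehicle and full inhibition = artemisinin control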
# Conditions: P. falciparum in erythrocytes, SYBR Green DNA, 72 h; series mostly up to 28.7 µM; activity, negative = inhibition: at the top concentration
# How it was run: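 Infected RBCs, 0.3% parasitemia/2.5% Hct final; cpd 72 h, 37 C, 5% CO2; lysis buffer with saponin/triton/SYBR Green I, o/n RT dark; FI 485/535; norm. to artemisinin (0.29 uM) and DMSO.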
# Potency means the concentration at half of the fitted maximal effect.
Compound,"activity, negative = inhibition",Potency
S=C=Nc1ccc(N=C=S)cc1,4.75%,
N=C(N)n1cccn1,-3.03%,
Cc1cccc(C)c1NC(=O)NC1=CCCN1C,-0.109%,
Cc1cc(-c2ccc(N=Nc3ccc4c(S(=O)(=O)O)cc(S(=O)(=O)O)c(N)c4c3O)c(C)c2)ccc1N=Nc1ccc2c(S(=O)(=O)O)cc(S(=O)(=O)O)c(N)c2c1O,2.66%,
O=P(O)(O)O,-5.17%,
CN(CCO)CC(O)Cn1cnc2c1c(=O)n(C)c(=O)n2C (stereo not given) (tested in a mixture with another compound),7.76%,
O=C(O)Cc1cc(I)c(Oc2ccc(O)c(I)c2)c(I)c1,5.71% [at 12.8 µM],
COC1=C(OC)C(=O)C(C/C=C(\C)CC/C=C(\C)CC/C=C(\C)CC/C=C(\C)CC/C=C(\C)CC/C=C(\C)CC/C=C(\C)CC/C=C(\C)CC/C=C(\C)CCC=C(C)C)=C(C)C1=O,-13.1%,
CN=C1C=CC(=C(c2ccc(N(C)C)cc2)c2ccc(N(C)C)cc2)C=C1,,1.07 µM (active)
CCOc1ccc(S(=O)(=O)O)c2cccnc12,3.52%,
FC(F)(F)COCC(F)(F)F,-10%,
O=C(O)[C@H]1C(=CCO)O[C@H]2CC(=O)N12,2.27%,
CC1CC(O)CC(C)(C)C1 (stereo not given),2.05%,
Cc1ncc(C[n+]2csc(CCOP(=O)(O)O)c2C)c(N)n1,-2.21%,
CCCCO,1.67%,
CCOC(=S)SSC(=S)OCC,1.45%,
N[C@H](CC(=O)O)C(=O)O,2.01%,
CCC(C(=O)NC(N)=O)c1ccccc1 (stereo not given),-16.7%,
CCN(CC)CCOC(=O)c1cccnc1,-0.955%,
NC(=S)NS(=O)(=O)c1ccc(N)cc1,-1.98%,
